Consider 24 molecules from PubChem BioAssay (EPA / NIEHS).

Several values for one entry are separate records, joined by “and”; a condition that tells them apart may be missing. Identical values can stand only once. Inconclusive results are not listed. More than one record can exist for a structure, and the calls need not agree. Activity calls are given as the source filed them. Rule for the calls, unless noted: active = hit-call score of the fitted dose curve at least 0.9, where 1 is the maximum; inactive = score below 0.9.

In general, AC50 refers to the midpoint of the concentration-response curve, whichever way the signal moves.

The nature of one test: CCTE_Shafer_MEA_acute_LDH: CCTE's Lactate Dehydrogenase Assay for Cytotoxicity in the Neural Acute Assay, Shafer Lab (AID 2284086; active = hit-call score of the fitted dose curve at least 0.9, where 1 is the maximum;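 note: active means LDH release rises above DMSO vehicle level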). The method, boiled down: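 Cytotoxicity readout: spectrophotometric LDH activity in supernatant of rat primary cortical neurons, post-plating day 13 or 15, sampled after 40 min compound exposure; signal gain relative to DMSO baseline.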
Turning to `CC(C)(C)[C@@H](O)[C@@H](Cc1ccc(Cl)cc1)n1cncn1`, the result was inactive. On the same count and under the same terms, the same measure for `O=C(Nc1ccc([N+](=O)[O-])cc1Cl)c1cc(Cl)ccc1O`: “inactive”; for `CSC(=O)c1cccc2nnsc12`: “inactive”. The same measure, in the same setting: the same measure for `Oc1ccc(C(c2ccc(O)cc2)C(Cl)(Cl)Cl)cc1`: “inactive”; for `O=C(c1ccccc1)C1CCCCC1`: “inactive”; for `CC1(C)C(C=C(Cl)Cl)C1C(=O)OCc1cccc(Oc2ccccc2)c1` (stereo not drawn): “inactive”. On the same count and under the same terms, under `CCCCC(CC)CN1C(=O)C2C3C=CC(C3)C2C1=O` (stereo not drawn) stands “inactive”; under `O=C(O)c1ccccc1`, “inactive”; under `N#CSCSc1nc2ccccc2s1`, “inactive”. As for `O=C(c1ccc(O)cc1O)c1ccc(O)cc1O`, the molecule was called inactive. `CCNc1nc(N)nc(Cl)n1`: the outcome was inactive. On the same count and under the same terms, under `Cc1nn(C)c(Oc2ccccc2)c1C=NOCc1ccc(C(=O)OC(C)(C)C)cc1` stands “inactive”; under `CC(C)CCCCCCc1ccc(O)cc1`, “inactive”.

With `C=CCOC(Cn1ccnc1)c1ccc(Cl)cc1Cl` (stereo not drawn), the molecule was called inactive. As to `CCCN(CCC)c1c([N+](=O)[O-])cc(C(F)(F)F)c(N)c1[N+](=O)[O-]`, the outcome was inactive. On the same count and under the same terms, under `OB(O)O` stands “inactive”; under `CC(C)(c1ccc(O)cc1)c1ccc(O)cc1`, “inactive”.

The next test in a line: CCTE_Shafer_MEA_dev_mutual_information_norm: CCTE's Neural Network Formation Assay for Mutual Information Normalization, Shafer Lab (AID 2284091).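 For AC50: mutual information between electrodes summarised as area under curve across four recording days; potency is for a decrease in mutual information relative to DMSO.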 The method, boiled down:
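Exposure of primary rat cortical neurons began at plating and ran to DIV 12, with full media and treatment renewal after DIV 5 and 9 recordings. Mutual information AUC (DIV 5–12) was analysed for loss versus DMSO.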
In the case of `CSC(=O)c1cccc2nnsc12`, the molecule was called inactive.

For the molecule `Oc1ccc(C(c2ccc(O)cc2)C(Cl)(Cl)Cl)cc1`, the molecule was classed as inactive. For `S=C(S)NCCNC(=S)S.[Mn+2].[S-]C([S-])=NCCN=C([S-])[S-].[Zn+2]`, the molecule was called inactive. Consider `S=C([S-])NCCNC(=S)[S-].[Mn+2]`, for which the molecule was called inactive.

As to `CCCN(CCC)C(=O)SCC`, the molecule was classed as inactive. With `CC1(C)C(C=C(Cl)Cl)C1C(=O)OCc1cccc(Oc2ccccc2)c1` (stereo not drawn), the AC50 is 15 µM (active) and 5.01 µM (active). Consider `CCCCC(CC)CN1C(=O)C2C3C=CC(C3)C2C1=O` (stereo not drawn), for which the molecule was called inactive. The same measure, in the same setting: the same measure for `O=C(O)c1ccccc1`: “inactive”; for `COCCO`: “inactive”. In the case of `Cc1nn(C)c(Oc2ccccc2)c1C=NOCc1ccc(C(=O)OC(C)(C)C)cc1`, the AC50 is 1.28 nM (active). On to `C#CCOC(=O)[C@@H](C)Oc1ccc(Oc2ncc(Cl)cc2F)cc1`, for which the call was inactive. On the same count and under the same terms, under `CCN(CC)C(=O)c1cccc(C)c1` stands “inactive”; under `CCCCOCCOCCOCc1cc2c(cc1CCC)OCO2`, “inactive”. As to `OB(O)O`, the molecule was called inactive.

In the case of `CC(C)(c1ccc(O)cc1)c1ccc(O)cc1`, the AC50 is 1950 nM (active) and the molecule was called inactive.
